Data on 92 molecules can be found in PubChem BioAssay AID588689 (Southern Research Specialized Biocontainment Screening …, 2011).

The campaign covered roughly 340,000 compounds. About 1,000 (0.29%) were called active. Cut-off read from the data, not from the text of the source: inconclusive = inhibition above about 29% without an active follow-up result; inactive = below that. Not all results are given here. Potency and affinity values are given separately.

This experiment addresses Genome polyprotein (Dengue virus type 2 (strain 16681-PDK53)) (UniProt P29991). As to the kind of experiment: Dengue-2 NS5 methyltransferase inhibitors, primary screen, biochemical, confirmation dose response (AID 588689). As to conditions: Dengue-2 NS5 methyltransferase capping enzyme assay, at 25 µM, stronger effect = higher value.
Setting [1] is: measured here: pilot screen replicate inhibition.

Take `O=C(CSc1nnc(Cc2ccccc2)o1)NCCN1C(=O)CSC1=O`: the inhibition was -7.38% (inactive).

Turning to `CCCCc1ccc(/C=C(\C#N)C(N)=S)s1`, the inhibition was 0% (inactive).

As to `CCc1ccc(/C=C(/C#N)C(N)=S)s1`, the inhibition was 0% (inactive).

As for `Cc1ccc(N2C(=O)CC(Nc3ccc(Cl)c(S(=O)(=O)N(C)C)c3)C2=O)c(C)c1` (centres undefined), the inhibition is -11.6% (inactive).

As for `Cc1ccc(S(=O)(=O)NCCOCCNS(=O)(=O)c2ccc(C)cc2)cc1`, the inhibition is -4.78% (inactive).

On to `CC(/C=C1\SC(=S)N(NC(=O)c2ccncc2)C1=O)=C\c1ccccc1`, for which the inhibition was 21.6% (inactive).

As for `CC(/C=C1\SC(=S)N(CC(=O)N2CCN(c3ccccc3)CC2)C1=O)=C\c1ccccc1`, the inhibition is -0.73% (inactive).

Take `CCC(C(=O)O)N1C(=O)/C(=C/c2cccn2C)SC1=S` (centres undefined): the inhibition was -25.5% (inactive).

As for `CC(/C=C1\SC(=S)N(CC(=O)O)C1=O)=C\c1ccccc1`, the inhibition was 26% (inactive).

With `CC(C)C(C(=O)O)N1C(=O)/C(=C/C=C/c2ccco2)SC1=S` (centres undefined), the inhibition is 42.9% (inactive).

For the molecule `CC(C)C(C(=O)O)N1C(=O)/C(=C/c2cccn2C)SC1=S` (centres undefined), the inhibition is -19.5% (inactive).

Take `CC(/C=C1\SC(=S)N(CCC(=O)Nc2ccc(O)cc2)C1=O)=C\c1ccccc1`: the inhibition is 1.3% (inactive).

Take `CCOC(=O)c1c(C)[nH]c(C(=O)OCC(=O)NC2(C#N)CCCCC2)c1C`: the inhibition was -11.6% (inactive).

Take `O=c1n(Cc2ccccc2F)c2ccccc2n1Cc1ccccc1F`: the inhibition is -3.2% (inactive).

In the case of `FC(F)(F)c1ccccc1/C=N/n1c(C2CCCCC2)n[nH]c1=S`, the inhibition was 10.6% (inactive).

On to `COc1ccc(N=C2SC(C(=O)O)CC(=O)N2C)cc1` (centres undefined), for which the inhibition was 0.68% (inactive).

As to `COc1cccc(NC(=O)CN(C)C(=O)c2cccc(S(=O)(=O)N3CCN(c4ccccc4)CC3)c2)c1`, the inhibition is -6.1% (inactive).

As for `O=C(COc1ccc(S(=O)(=O)N2CCCCC2)cc1)NCC1CCCO1` (centres undefined), the inhibition was -5.9% (inactive).

For `Cc1nnc(NCCc2ccccc2)c2ccccc12`, the inhibition is -6.68% (inactive).

For `O=C(/C=C/c1cccc([N+](=O)[O-])c1)OCC(=O)N1CCN(C(=O)c2ccco2)CC1`, the inhibition was 0.39% (inactive).

As to `COc1cccc(NC(=O)C2CCCN2C(=O)Nc2ccccc2F)c1` (centres undefined), the inhibition was -4.94% (inactive).

Turning to `Oc1ccc2ccccc2c1CN1CCN(C/C=C/c2ccccc2)CC1`, the inhibition was -14.3% (inactive).

As to `CC(/C=C1\SC(=S)N(CCCC(=O)Nc2ccc(C(=O)O)cc2)C1=O)=C\c1ccccc1`, the inhibition is 11.7% (inactive).

As for `O=C(O)c1ccc(N2C(=O)/C(=C/C=C/c3ccccc3)SC2=S)cc1`, the inhibition was 16% (inactive).

On to `COc1ccc(NC(=O)CN(C)C(=O)c2cccc(S(=O)(=O)N3CCN(C)CC3)c2)cc1`, for which the inhibition is -5.07% (inactive).

Take `CCOC(=O)c1c(NC(=O)C2C3CCC(O3)C2C(=O)O)sc2c1CCC(CC)C2` (centres undefined): the inhibition is 4.42% (inactive).

`CCOC(=O)c1c(NC(=O)C2C3C=CC(C3)C2C(=O)O)sc2c1CCC(C)C2` (centres undefined): the inhibition was -2.91% (inactive).

As to `CCOC(=O)c1c(NC(=O)C2C3C=CC(C3)C2C(=O)O)sc2c1CC(C)CC2` (centres undefined), the inhibition is 7.29% (inactive).

Take `CCOC(=O)c1c(NC(=O)C2C3C=CC(C3)C2C(=O)O)sc2c1CCCC2` (centres undefined): the inhibition is 4.37% (inactive).

In the case of `COc1cc2c(cc1OC)C(C(N)=O)NCC2` (centres undefined), the inhibition was 0.81% (inactive).

With `O=C(CN1CCN(c2ccccc2F)CC1)c1ccc(O)c(O)c1`, the inhibition is 6.62% (inactive).

Turning to `CNS(=O)(=O)c1cccc(C(=O)OCC(=O)Nc2ccc(OC)cc2[N+](=O)[O-])c1`, the inhibition is 6.24% (inactive).

For the molecule `COc1ccc(Nc2ccc(Cl)cc2)c(C(=O)O)c1`, the inhibition was 9.44% (inactive).

`COc1ccc(NC(=O)Cc2ccc(Cl)cc2Cl)cn1`: the inhibition is -4.71% (inactive).

Take `CCCCC(=O)Nc1cc(Cl)ccc1C(=O)O`: the inhibition was 1.56% (inactive).

`CCC(=O)Nc1cc(Cl)ccc1C(=O)O`: the inhibition is -5.46% (inactive).

`CC(C)(C)c1ccc(S(=O)(=O)N2CCN(c3ncccn3)CC2)cc1`: the inhibition is -5.15% (inactive).

On to `O=C(OCCCOC(=O)c1cc[n+]([O-])cc1)c1cc[n+]([O-])cc1`, for which the inhibition is -7.73% (inactive).

`CN(C)/C=C1\C(=O)N(c2ccc(Oc3ccccc3)cc2)CS1=O` (centres undefined): the inhibition is -8.86% (inactive). The inhibition under setting [1] is 4.42%.

As for `C=CCN1C(=O)C(Cc2ccc(F)cc2)S/C1=N/N=C/c1cccs1` (centres undefined), the inhibition is -3.47% (inactive).

Regarding `O=C(Nc1sc2c(c1C(=O)O)CCC2)c1cccc(Cl)c1`, the inhibition was 15.2% (inactive).

As to `Cc1cccc(C(=O)Nc2sc3c(c2C(=O)O)CCCC3)c1`, the inhibition was 2.61% (inactive).

As to `CC(=O)c1cccc(NC(=O)C23CC4CC(C2)CC(n2cncn2)(C4)C3)c1`, the inhibition was -0.64% (inactive).

`NCCCC[C@@H](C(=O)NCCCCCCCCCCC(=O)N1CCNCC1)n1cc(CCCC(=O)O)nn1`: the inhibition was -0.8% (inactive).

In the case of `Cc1cc2ccccc2n2c(SCC(=O)N3CCOCC3)nnc12`, the inhibition was -8.09% (inactive).

As to `COc1ccc(CNC(=O)C(C)OC(=O)CCN2C(=O)C3CC=CCC3C2=O)cc1` (centres undefined), the inhibition is 2.89% (inactive).

In the case of `CC1Cc2ccccc2N1C(=O)CSc1ncccn1` (centres undefined), the inhibition is -4.43% (inactive).

As for `C=CCOc1ccc(/C=C\c2nc(O)c([N+](=O)[O-])c(=O)[nH]2)cc1OC`, the inhibition is 0.57% (inactive).

For the molecule `COc1cc(Br)cc(/C=C/c2ccc3cccc(O)c3n2)c1OC`, the inhibition was 13.2% (inactive).

With `COc1ccc2cc(/C=N/NC(=O)CSCc3ccc([N+](=O)[O-])cc3)c(Cl)nc2c1`, the inhibition was 4.46% (inactive).

On to `c1ccc(CSc2nnc3c(n2)OC(c2ccco2)Nc2ccccc2-3)cc1` (centres undefined), for which the inhibition is -0.8% (inactive).

As for `Cc1ccc(SCc2[nH]nc3c2C2(C(=O)Nc4ccc(F)cc42)C(C#N)=C(N)O3)cc1` (centres undefined), the inhibition is 2.51% (inactive). Also, the inhibition under setting [1] is 3.94%.

With `CCSc1nnc2c(n1)OC(C)(C)Nc1ccccc1-2`, the inhibition is -5.52% (inactive).

Consider `CSc1nnc2c(n1)OC1(Nc3ccccc3-2)C(=O)Nc2ccccc21` (centres undefined), for which the inhibition is 3.9% (inactive).

Regarding `O=C(CSc1nnc(Cc2ccccc2)n1-c1ccc(Cl)cc1)N1CCOCC1`, the inhibition is -3.47% (inactive).

As for `N=C1C(c2ccccc2)=C(O)C2CCc3ccccc3N12` (centres undefined), the inhibition is -2.07% (inactive).

Turning to `CC(=O)N1CCN(c2ccc([N+](=O)[O-])cc2C#N)CC1`, the inhibition was -1.43% (inactive).

For `O=C1NC(=O)N(Cc2ccccc2)C1=O`, the inhibition is 0% (inactive).

As for `O=C1N/C(=C/c2cccn2-c2ccc(F)cc2)C(=O)N1Cc1ccccc1`, the inhibition was -0.68% (inactive).

Regarding `O=C(CN1CCN(c2ccc(F)cc2)CC1)c1ccc2c(c1)OCO2`, the inhibition is -2.07% (inactive).

In the case of `CC(=O)OC1C([N+]2(C)CCCCC2)C[C@H]2C3CC[C@H]4C[C@H](OC(C)=O)C([N+]5(C)CCCCC5)CC4(C)[C@H]3CCC12C` (some centres undefined), the inhibition is -1.47% (inactive).

For the molecule `Cn1c(SCc2ccccc2)nccc1=O`, the inhibition was 1.94% (inactive).

Regarding `O=C1C(SCCO)=C(SCCO)C(=O)c2ccccc21`, the inhibition was -3.66% (inactive).

Take `COc1ccc(Nc2ncnc3sc(-c4ccccc4)cc23)cc1`: the inhibition was -5.46% (inactive).

Take `CCN1C(=O)/C(=C/c2cccs2)S/C1=N\S(=O)(=O)c1ccc(C)cc1`: the inhibition was -2.56% (inactive).

`Cc1ccc(S(=O)(=O)NN2C(=O)/C(=C/c3ccccn3)SC2=S)cc1`: the inhibition was 14% (inactive).

In the case of `O=C(NN1C(=O)/C(=C/c2cccs2)SC1=S)c1ccccc1`, the inhibition was -1.93% (inactive).

For the molecule `O=C(NN1C(=O)/C(=C/c2cccs2)SC1=S)c1ccncc1`, the inhibition was -4.6% (inactive).

For the molecule `Cc1cc(C)cc(OCC(=O)N/N=C/c2ccccn2)c1`, the inhibition is 6.27% (inactive).

For `COc1cc2c(cc1OC)C(c1cccs1)N(C(=S)NC(C)C)CC2` (centres undefined), the inhibition was -5.35% (inactive).

As for `Cc1ccc(-c2nnn(CC(=O)N(Cc3ccccc3)C(C(=O)NC(C)(C)C)c3ccncc3)n2)o1` (centres undefined), the inhibition was -0.68% (inactive).

`Cc1cccc(C)c1OCC(O)Cn1c2ccccc2c2ccccc21` (centres undefined): the inhibition was -10.5% (inactive).

Consider `CCCc1c(C)c2ccccc2[nH]c1=O`, for which the inhibition was -1.65% (inactive).

In the case of `Cc1ccc(C(=O)O)cc1NS(=O)(=O)c1ccc2c(c1)oc(=O)n2C`, the inhibition is -6.53% (inactive).

Turning to `O=C(O)c1cccc(N2C(=O)c3ccc4c5c(ccc(c35)C2=O)C(=O)N(c2cccc(C(=O)O)c2)C4=O)c1`, the inhibition was 16.5% (inactive).

As for `Cc1cc(C)cc(N2C(=O)C=CC2=O)c1`, the inhibition is -24.7% (inactive).

Take `O=C(O)c1cccc(N2C(=O)C3CC=CCC3C2=O)c1` (centres undefined): the inhibition is -1.37% (inactive).

`O=C(O)c1cc(C(=O)O)cc(N2C(=O)CSC2=S)c1`: the inhibition was -4.42% (inactive).

With `N/C(=N\OC(=O)Oc1ccccc1)c1ccc(Cl)cc1`, the inhibition is 2.93% (inactive).

As for `COc1ccc(CNC(=O)c2cc(=O)c3cc(C)cc(C)c3o2)cc1`, the inhibition was -5.29% (inactive).

On to `O=[N+]([O-])c1ccc(SCc2c(F)cccc2Cl)nc1`, for which the inhibition is -6.18% (inactive).

Consider `O=C(O)/C=C/C(=O)Nc1ccc(C(=O)c2ccccc2)cc1`, for which the inhibition is -4.59% (inactive).

As for `O=C(O)/C=C/C(=O)Nc1ccc(-c2ccccc2)cc1`, the inhibition was -12.6% (inactive).

`CC(C)CN(C(=O)CCCSc1nc2ccccc2[nH]1)c1c(N)n(Cc2ccccc2)c(=O)[nH]c1=O`: the inhibition was 2.91% (inactive).

Regarding `CC1(C)Cc2c(sc3[nH]c(=S)[nH]c(=O)c23)CO1`, the inhibition is -1.64% (inactive).

As for `CCC1(C)Cc2c(sc3[nH]c(=S)[nH]c(=S)c23)CO1` (centres undefined), the inhibition was -4.57% (inactive).

`O=S(=O)(/N=C(\Nc1ccc(F)cc1)C(F)(F)F)c1ccccc1`: the inhibition was 3.78% (inactive).

With `COc1ccc(C(=O)C(C)Oc2cccc(NC(=O)c3cccc([N+](=O)[O-])c3)c2)cc1` (centres undefined), the inhibition was 3.25% (inactive).

As for `Cc1ccccc1N=Nc1ccc(O)c2ncccc12`, the inhibition is -2.17% (inactive).

For the molecule `NS(=O)(=O)c1ccc(N=Nc2ccc(O)c3ncccc23)cc1`, the inhibition was 13.7% (inactive).

For the molecule `CCN(CC)c1nc2ccccc2n(Cc2cccc(OC)c2)c1=O`, the inhibition is -2.37% (inactive).

With `Cc1ccc(S(=O)(=O)N2CCC[C@H]2C(=O)OCC(=O)c2ccc3c(c2)NC(=O)CO3)cc1`, the inhibition was -4.71% (inactive).

Broadly, the inhibition is the change of the read-out against control, counted positive when it falls.
